The record followed here is PubChem BioAssay (Tox21).

Test [1] is described as follows: qHTS assay to identify small molecule agonists of the peroxisome proliferator-activated receptor delta (PPARd) signaling pathway - cell viability counter screen (AID 743211). Note: nearly all actives have a fitted effect of over 55% in size. The gist of the method:
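Read-out: CellTiter-Glo luminescence, 30 min RT, measured in the same wells as the beta-lactamase reporter. Cells: GeneBLAzer PPAR delta UAS-bla HEK293H, 3000 cells/well, compound exposure 17 h at 37C.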
In general terms: In qHTS, concentration-response curves come from the screen itself.

Test [2] is described as follows: qHTS assay to identify small molecule antagonists of the peroxisome proliferator-activated receptor delta (PPARd) signaling pathway - cell viability counter screen (AID 743213). Note: nearly all actives have a fitted effect of over 50% in size. Note: potency is the fitted concentration of half-maximal effect. The gist of the method:
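Cytotoxicity counter screen: CellTiter-Glo luminescence read 30 min after addition, in the same wells as the reporter assay. There, PPARd UAS-bla HEK293H cells (3000/well) were treated 17 h at 37 C with compound and 300 nM L165041.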

A short description of test [3]: qHTS assay to identify small molecule agonists of the farnesoid-X-receptor (FXR) signaling pathway - cell viability counter screen (AID 743218). Note: nearly all actives have a fitted effect of over 45% in size. Note: potency is the fitted concentration of half-maximal effect. The gist of the method: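 In GeneBLAzer FXR-UAS-bla HEK 293T cells, compounds act for 16 h at 37 C. Cell viability is then scored in the reporter wells by CellTiter-Glo, 30 min at RT, luminescence.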
A short description of test [4]: qHTS assay to identify small molecule antagonists of the farnesoid-X-receptor (FXR) signaling pathway - cell viability counter screen (AID 743221; active = well fitted cell-killing curve with a large enough effect in the repeat runs, not every such curve was filed as active; note: nearly all actives have a fitted effect of over 50% in size). The method, boiled down:
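HEK 293T FXR-bla cells, 5 h pre-incubation; compound + CDCA 50 uM final, 16 h, 37 C; beta-lactamase FRET read first, then CellTiter-Glo luminescence, 30 min RT.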

For test [5], the target named is Vitamin D3 receptor (Homo sapiens) (UniProt P11473). Put plainly: qHTS assay to identify small molecule agonists of the vitamin D receptor (VDR) signaling pathway (AID 743222; calls by dose curve). The gist of the method:
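Agonist activity measured in VDR-bla reporter cells. Exposure 16 h, 37C, 5% CO2; detection by B/G FRET substrate, 2 h RT.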

For test [6] the target is unchanged. As to the kind of experiment: qHTS assay to identify small molecule antagonists of the vitamin D receptor (VDR) signaling pathway (AID 743223; active = well fitted inhibition curve with a large enough effect in the signal ratio in the repeat runs, not every such curve was filed as active; the % refers to the signal ratio). The method, boiled down: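 Beta-lactamase reporter read-out: FRET substrate fluorescence after 2 h at room temperature, following 16 h exposure of VDR-bla cells to test compound plus 3 nM (final) 1alpha,25-dihydroxyvitamin D3 agonist at 37C.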

For test [7], the target named is Peroxisome proliferator-activated receptor delta (Homo sapiens) (UniProt Q03181). As to the kind of experiment: qHTS assay to identify small molecule agonists of the peroxisome proliferator-activated receptor delta (PPARd) signaling pathway (AID 743212; calls by dose curve). The gist of the method: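 HEK293H UAS-bla reporter cells, human PPARd system; compounds delivered in DMSO after 5 h plating, then at 37 C. Beta-lactamase FRET read, 2 h RT substrate step.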

Test [8] has the same target. Put plainly: qHTS assay to identify small molecule antagonists of the peroxisome proliferator-activated receptor delta (PPARd) signaling pathway (AID 743215; active = well fitted inhibition curve with a large enough effect in the signal ratio in the repeat runs, not every such curve was filed as active; the % refers to the signal ratio;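 note: cells stimulated with agonist L165041 at 300 nM final during compound exposure; series mostly up to about 62 µM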). The method, boiled down: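 Antagonist-mode beta-lactamase reporter screen: HEK293H cells with UAS-bla under PPARd control, stimulated by 300 nM L165041 (final) alongside test compound for 17 h at 37 C, then FRET fluorescence after 2 h substrate incubation.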

Test [9] deals with Bile acid receptor (Homo sapiens) (UniProt Q96RI1). As to the kind of experiment: qHTS assay to identify small molecule antagonists of the farnesoid-X-receptor (FXR) signaling pathway (AID 743217; active = well fitted inhibition curve with a large enough effect in the signal ratio in the repeat runs, not every such curve was filed as active; the % refers to the signal ratio; note: potency is the fitted concentration of half-maximal effect). The method, boiled down:
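Beta-lactamase reporter under UAS control in HEK 293T cells; compound exposure 16 h at 37 °C in the presence of chenodeoxycholic acid (50 uM final); signal from B/G FRET substrate after 2 h at room temperature.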

The target is the same in test [10]. As to the kind of experiment: qHTS assay to identify small molecule agonists of the farnesoid-X-receptor (FXR) signaling pathway (AID 743220; active = well fitted activation curve with a large enough effect in the signal ratio in the repeat runs, not every such curve was filed as active; the % refers to the signal ratio). The method, boiled down: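 Beta-lactamase reporter under UAS control in GeneBLAzer FXR HEK 293T cells (5000/well) measured with LiveBLAzer FRET substrate after 2 h at room temperature. Compound exposure lasted 16 h at 37C.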

Structures are written as SMILES. Inconclusive results are not listed. Unmarked numbers belong to inactive results. The source made the active and inactive calls. Unless noted, calls come from the whole dose curve; as a rule, active = well fitted curve in the direction sought with a large enough effect in the repeat runs; inconclusive = weak or mixed curves; inactive = no such curve, though single readings can be large; an effect the other way counts as inactive or inconclusive.
% is set by controls: 0 for no effect and ±100 for the full control effect.

Peroxisome proliferator-activated receptor delta (Homo sapiens), sequence (Q03181 whole entry, looked up): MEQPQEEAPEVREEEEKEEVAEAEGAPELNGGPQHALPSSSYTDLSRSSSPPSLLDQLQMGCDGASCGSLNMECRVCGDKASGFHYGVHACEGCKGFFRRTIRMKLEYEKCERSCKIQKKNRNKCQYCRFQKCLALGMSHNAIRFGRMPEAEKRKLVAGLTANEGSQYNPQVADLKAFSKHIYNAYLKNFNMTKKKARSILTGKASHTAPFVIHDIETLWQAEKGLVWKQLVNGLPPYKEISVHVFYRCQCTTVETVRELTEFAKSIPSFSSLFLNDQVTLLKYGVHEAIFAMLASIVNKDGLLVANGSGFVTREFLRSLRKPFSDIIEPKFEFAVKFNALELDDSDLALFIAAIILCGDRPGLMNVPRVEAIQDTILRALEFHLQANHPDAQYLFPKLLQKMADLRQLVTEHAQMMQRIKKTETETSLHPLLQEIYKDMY
Bile acid receptor (Homo sapiens), sequence (Q96RI1 whole entry, looked up): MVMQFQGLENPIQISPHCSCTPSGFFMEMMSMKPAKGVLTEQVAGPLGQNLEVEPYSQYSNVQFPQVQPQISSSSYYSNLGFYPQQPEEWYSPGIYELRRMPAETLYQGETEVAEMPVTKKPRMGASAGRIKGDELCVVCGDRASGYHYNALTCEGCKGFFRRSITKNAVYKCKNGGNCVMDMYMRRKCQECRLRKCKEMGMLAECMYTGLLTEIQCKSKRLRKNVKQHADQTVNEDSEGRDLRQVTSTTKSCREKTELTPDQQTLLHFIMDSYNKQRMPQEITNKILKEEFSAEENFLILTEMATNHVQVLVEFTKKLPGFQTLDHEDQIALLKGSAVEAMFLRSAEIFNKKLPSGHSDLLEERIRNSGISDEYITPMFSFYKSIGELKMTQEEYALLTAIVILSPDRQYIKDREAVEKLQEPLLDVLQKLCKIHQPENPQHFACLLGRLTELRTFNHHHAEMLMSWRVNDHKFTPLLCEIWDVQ
Vitamin D3 receptor (Homo sapiens), sequence (P11473 whole entry, looked up): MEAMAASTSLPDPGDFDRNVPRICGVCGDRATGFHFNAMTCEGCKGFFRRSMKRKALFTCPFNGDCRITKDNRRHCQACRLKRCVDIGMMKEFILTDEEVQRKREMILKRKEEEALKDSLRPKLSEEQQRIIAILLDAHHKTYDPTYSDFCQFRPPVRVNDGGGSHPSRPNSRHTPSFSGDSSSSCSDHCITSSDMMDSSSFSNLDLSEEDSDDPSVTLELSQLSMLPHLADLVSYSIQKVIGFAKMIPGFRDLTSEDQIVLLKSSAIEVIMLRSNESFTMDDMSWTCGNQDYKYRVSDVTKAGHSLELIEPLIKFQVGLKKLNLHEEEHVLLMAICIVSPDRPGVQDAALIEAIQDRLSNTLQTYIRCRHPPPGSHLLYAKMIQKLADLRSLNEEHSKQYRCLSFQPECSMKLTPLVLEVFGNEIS

With `CCC(C)[O-].CCC(C)[O-].CCOC(=O)/C=C(/C)[O-].[Al+3]`, the Potency entry in test [1], in test [2], in test [3] and in test [4] was “inactive” throughout.

Consider `Clc1ccnc(Cl)n1`, for which the Potency result in test [1], in test [2], in test [3], in [4] and in test [5] was “inactive” each time.

`CC[N+](CC)(CC)CCOc1ccc(/C=C/c2ccccc2)cc1`: the Potency result in test [1], in [2], in test [3] and in test [4] was “inactive” throughout.

`COc1ccc(-c2coc3cc(O)ccc3c2=O)cc1`: the Potency entry in test [1], in [2], in test [3], in [4] and in test [5] was “inactive” throughout.

For the compound `COc1cccc(OC)c1C(=O)O`, the Potency result in test [1], in test [2] and in test [4] was “inactive” each time.

Regarding `CCO[Si](OCC)(OCC)OCC`, the Potency entry in [1], in [2], in test [4] and in [6] was “inactive” in each case.

For the compound `O=C(O)CCN(C1(C(=O)NO)CCCC1)S(=O)(=O)c1ccc(Oc2ccc(F)cc2)cc1`, the Potency result in test [1], in test [2], in test [3] and in test [4] was “inactive” in each case.

As to `OC1CCC(C2CCCCC2)CC1` (centres undefined), the Potency result in test [7], in [2], in test [8], in test [9], in [3] and in [10] was “inactive” in each case. Also, the Potency entry in [4], in test [5] and in [6] was “inactive” each time.

`Cc1nc2n(c(=O)c1CCN1CCC(c3noc4cc(F)ccc34)CC1)CCCC2`: the Potency entry in test [7], in test [2], in test [8], in [3], in [4] and in [5] was “inactive” in each case.

In the case of `O=C(O)O`, the activation in test [7] is -0.685% [at 5.95 µM]. In test [2], the Potency is 2.37 µM (active). For the same compound, the viability change, negative = cytotoxic in test [3] was 5.67% [at 5.95 µM]. Besides, the activity change, negative = cytotoxicity in test [4] is -10.5% [at 5.95 µM]. Also, the activity change, negative = inhibition in [6] is 0.752% [at 6.95 µM].

Consider `c1ccc(C(O[C@@H]2CCCN(CCc3ccc4c(c3)OCO4)C2)c2ccccc2)cc1`, for which the Potency result in [7], in [2] and in [4] was “inactive” in each case.

Consider `C[C@H]1NCc2cc(-c3ccc4c(=O)c(C(=O)O)cn(C5CC5)c4c3OC(F)F)ccc21`, for which the Potency entry in [7], in test [8], in [3], in test [4] and in test [6] was “inactive” in each case.

`Nc1ccc(Oc2ccc(Cl)cc2)cc1`: the Potency result in [7], in [2], in [8], in [9], in test [3] and in test [10] was “inactive” each time. The Potency entry in test [4] and in test [6] was “inactive” in each case.

Regarding `COc1cc2nc(N3CCN(C(=O)c4ccco4)CC3)nc(N)c2cc1OC`, the Potency result in test [7], in test [8], in [9] and in [4] was “inactive” throughout.

As for `CCCCCCCCCCC[C@@H](C[C@@H]1OC(=O)[C@H]1CCCCCC)OC(=O)[C@H](CC(C)C)NC=O`, the Potency entry in [7], in test [2], in test [8], in test [3] and in [6] was “inactive” each time.

`COC(=O)c1ccccc1C`: the Potency result in [7], in [2], in [8], in test [9], in [10] and in [4] was “inactive” each time.

For the compound `C=CCn1c(=O)n(CC=C)c(=O)n(CC=C)c1=O`, the Potency entry in test [7], in [2], in test [8], in test [4], in test [5] and in [6] was “inactive” throughout.

Take `CN(C)Cc1cc(C(C)(C)C)c(O)c(C(C)(C)C)c1`: the Potency result in [7], in test [2], in test [5] and in test [6] was “inactive” throughout.

Turning to `COc1c(C)c2c(c(O)c1C/C=C(\C)CCC(=O)OCCN1CCOCC1)C(=O)OC2`, the Potency result in test [7], in test [10] and in test [5] was “inactive” in each case. Further, the Potency in [9] is 1.5 µM (active).

As to `OCC(F)(F)F`, the Potency result in [7], in test [8], in test [9], in test [3], in test [10] and in [4] was “inactive” each time. The Potency result in test [5] and in test [6] was “inactive” throughout.

For `Cc1cc(C(C)(C)C)c(O)c(C)c1Cn1c(=O)n(Cc2c(C)cc(C(C)(C)C)c(O)c2C)c(=O)n(Cc2c(C)cc(C(C)(C)C)c(O)c2C)c1=O`, the Potency result in test [7], in [2], in test [8], in test [10] and in test [6] was “inactive” throughout. The Potency in [9] was 19.5 µM (active).

As to `C#C[C@]1(OC(C)=O)CC[C@H]2[C@@H]3CCC4=C[C@@H](OC(C)=O)CC[C@@H]4[C@H]3CC[C@@]21C`, the Potency entry in [7], in test [2], in test [8], in test [3], in test [4] and in test [5] was “inactive” throughout.

`OC/C=C/CO`: the Potency entry in [7], in test [2], in test [8], in test [4], in test [5] and in test [6] was “inactive” each time.

`O=c1[nH]c(=O)n([C@H]2C[C@H](O)[C@@H](CO)O2)cc1F`: the Potency result in test [7], in test [8] and in test [6] was “inactive” throughout. Besides, the Potency in test [3] was 13.3 µM (active).
